From PubChem BioAssay AID1276 (Columbia University Molecular Screening Center, 2008)
Out of some 190,000 compounds screened, about 2,000 (1.1%) were called active.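 The calls were made as follows: active = activation above a set limit, based on mean plus 3 SD of controls (cut at about 140% in these data); inconclusive = one replicate above the limit, the other below; inactive = the rest.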 The sample as a whole holds a higher share of actives than the screen did.

Test: APP 5'UTR reporter signal increase – luciferase, SH-SY5Y cells, primary screen (AID 1276)
Conditions: SH-SY5Y APP 5'UTR luciferase reporter, luminescence; at 2 µM; hits give high values; zero percent = DMSO vehicle wells

Row | Compound | activation
1 | Brc1ccc(C2CC(c3ccccc3)=Nc3ccccc3N2)cc1 (stereo not given) | 176% (active)
2 | COc1ccc(-c2nc3cc([N+](=O)[O-])ccc3o2)cc1OC | 20.2% (inactive)
3 | O=C(CN1C(=O)c2cccc3cccc1c23)Nc1ccccc1 | -9.88% (inactive)
4 | Cc1ccc(-c2csc(NNC(=O)c3ccccc3)n2)cc1 | 3.5% (inactive)
5 | CC1(C)CC(=O)C=C(N2CCOCC2)C1 | 6.79% (inactive)
6 | O=C(Nc1ccc2sc3ccccc3c(=O)c2c1)c1ccccc1Cl | 221% (active)
7 | CN1CCN(/N=C2/C(=O)Nc3ccc([N+](=O)[O-])cc32)CC1 | 13.5% (inactive)
8 | OCC1(CCOc2ccccc2)CCN(Cc2cn[nH]c2-c2ccccc2)CC1 | 7.79% (inactive)
9 | CCc1ccc(NC(=O)N2CCN(c3ccccc3)CC2)cc1 | 1.57% (inactive)
10 | COCc1nnc(NC(=O)c2ccc3c(c2)OCO3)s1 | 61.2% (inactive)
11 | Cc1ccc2nsnc2c1S(=O)(=O)N1CCCC1C(=O)O (stereo not given) | -2.44% (inactive)
12 | COc1ccc(C2=Nc3cc(C)ccc3OC2)cc1 | 151% (active)
13 | CC(C)CNC(=S)NC(=O)c1ccc(Cl)cc1 | 37.3% (inactive)
14 | Cc1noc(C)c1/C=N/Nc1ccc2ccccc2n1 | 169% (active)
15 | COc1cccc(C(=O)Nc2ccc(NC(=O)c3ccco3)cn2)c1 | 25.8% (inactive)
16 | Cc1cccc(NC(=O)/C=C/c2ccc3c(c2)OCO3)n1 | 118% (inactive)
17 | O=C(Nc1ccc2oc(-c3ccccc3F)nc2c1)c1ccco1 | 146% (active)
18 | COc1cc(Cl)c(C)cc1NC(=O)[C@@H]1CCCN1C(=O)c1cccs1 | -25.6% (inactive)
19 | O=C(O)c1ccc(N/N=C/c2cn(-c3ccccc3)nc2-c2cccs2)cc1 | 140% (active)
20 | CCOCCCNC(=O)C(=O)NCCCOCC | -1.33% (inactive)
21 | O=[N+]([O-])c1ccc2[nH]c3c(c2c1)CCCC3O (stereo not given) | -8.34% (inactive)
22 | CCN(CC(=O)Nc1ccc(Cl)c(S(=O)(=O)N(C)C)c1)Cc1nc2ccccc2c(=O)[nH]1 | -2.77% (inactive)
23 | CC(NC(=O)CSc1nc2c(cc1C#N)CN(C)CC2)c1ccccc1 (stereo not given) | 1.35% (inactive)
24 | CC1CN/C(=C\C(=O)c2ccc(Br)cc2)C(=O)N1 (stereo not given) | 138% (active)
25 | COc1ccc(CCNc2nc(-c3cccc(NC(C)=O)c3)cs2)cc1OC | 13% (inactive)
26 | CC(C)(C)CN1CCNC(=O)C1CC(=O)NC1Cc2ccccc2C1 (stereo not given) | -10.9% (inactive)
27 | COC(=O)CN1C(=O)N/C(=C/c2ccc(OC)c(C)c2OC)C1=O | -21.7% (inactive)

Row | Compound | activation
28 | COc1ccc2nc(SCc3ccccc3)nc(C)c2c1 | 170% (active)
29 | COC(=O)c1ccc(NC(=O)c2ccco2)cc1 | 120% (inactive)
30 | COc1ccc(-n2c(C)cc(C(=O)CSc3nnc(-c4cccs4)o3)c2C)cc1 | -0.59% (inactive)
31 | O=C(/C=C/c1ccccc1)c1ccoc1 | 0.93% (inactive)
32 | COc1cc(NC(=O)c2cccs2)ccc1NC(=O)c1ccccc1Cl | 37.2% (inactive)
33 | Cc1ccc(NC(=O)COC(=O)CCc2nc3ccccc3n2-c2ccccc2)c(C)c1 | 11.8% (inactive)
34 | Cc1ccc(-c2cc(N)on2)cc1 | -4.88% (inactive)
35 | CC1COc2ccccc2N1S(=O)(=O)c1ccccc1 (stereo not given) | -2.45% (inactive)
36 | O=C(NCCc1ccccn1)c1cc(-c2ccc(Cl)cc2)nc2ccccc12 | -9.75% (inactive)
37 | COc1ccc(/C=C/C(=O)Nc2ccc3c(c2)OCCO3)cc1OC | -0.48% (inactive)
38 | O=c1c2c(nc3cc(-c4cccc(Cl)c4)[nH]n13)CCCC2 | 158% (active)
39 | COc1ccc(Sc2nc(-c3ccccc3)ncc2OC)cc1 | -14% (inactive)
40 | CCOC(=O)CCCN1CC(O)=C(c2nc3ccccc3s2)C1=N | -7.28% (inactive)
41 | NNC(=O)c1cnn(-c2ccccc2)c1C(F)(F)F | 15.9% (inactive)
42 | O=C(Nc1nc2ccccc2s1)c1ccc2c(c1)OCO2 | 183% (active)
43 | O=C(Nc1ccc2nc3n(c(=O)c2c1)CCCCC3)c1ccccc1Cl | 22% (inactive)
44 | CCOC(=O)c1cc2c(=O)[nH]c(C(Cl)(Cl)Cl)nc2o1 | 5.69% (inactive)
45 | COc1ccc(C2=NOC3(CC(=O)N(c4ccc(C)cc4)C3=O)C2)cc1 (stereo not given) | -3.01% (inactive)
46 | Cc1coc(C)c1C(=O)CC1(O)C(=O)N(C)c2ccc(Cl)cc21 (stereo not given) | 12.3% (inactive)
47 | O=c1oc2ccccc2cc1-c1csc(Nc2ccc(O)cc2)n1 | 61% (inactive)
48 | CC(=O)Nc1ccc(S(=O)(=O)N2CCN(c3ccc([N+](=O)[O-])c(NCCN4CCOCC4)c3)CC2)cc1 | -6.4% (inactive)
49 | COc1ccc(S(=O)(=O)N(C)C)cc1NC(=O)CSc1ncccn1 | -3.15% (inactive)
50 | COc1ccc(-c2csc(-c3cccs3)n2)cc1OC | 172% (active)
51 | Brc1ccc(-c2csc(N/N=C/c3ccc4c(c3)OCO4)n2)cc1 | -0.09% (inactive)
52 | Fc1ccc2nc(N3CCCCC3)sc2c1 | 112% (inactive)
53 | Nc1nc(NCCCN2CCOCC2)nc(Nc2ccccc2)c1[N+](=O)[O-] | -12.2% (inactive)
54 | O=C(CN1CCN(c2ccc(O)cc2)CC1)Nc1cc(S(=O)(=O)N2CCOCC2)ccc1Cl | 2.42% (inactive)

Row | Compound | activation
55 | CCOC(=O)c1sc(NC(=O)c2ccncc2)nc1C | 7.58% (inactive)
56 | Cc1cc(Oc2ccc(Cl)cc2)nc(SCC(=O)c2ccccc2)n1 | 11.5% (inactive)
57 | COC(=O)c1sc(NC(=O)c2ccc(OC)cc2OC)nc1C | 137% (active)
58 | CCc1ccc(-c2cc(C(=O)NN3CCN(C)CC3)c3ccccc3n2)cc1 | 47.9% (inactive)
59 | Cc1c(C2=CCN(S(=O)(=O)c3ccc(Cl)cc3)CC2)c2ccccc2n1C | -2.27% (inactive)
60 | CCNc1nc(-c2cc3ccccc3o2)cs1 | 188% (active)
61 | O=C(COC(=O)CNS(=O)(=O)c1ccccc1)NC12CC3CC(CC(C3)C1)C2 | 0.34% (inactive)
62 | CSCCC(Nc1nc2ccccc2s1)C(=O)O (stereo not given) | -7.07% (inactive)
63 | O=C(NNC(=S)NCc1ccco1)C(c1ccccc1)c1ccccc1 | 19.5% (inactive)
64 | Cc1cc(C)c(NC(=O)c2oc3ccccc3c2COc2ccccc2)c(C)c1 | -0.13% (inactive)
65 | COc1ccc(C2CC(c3ccccc3)=NN2C(=O)COC(=O)COc2ccccc2)cc1 (stereo not given) | 0.61% (inactive)
66 | O=C(Nc1ccccc1)Nc1nc2ccccc2s1 | 212% (active)
67 | O=C(O)Cc1sc(-c2ccccc2)nc1-c1cccs1 | 2.54% (inactive)
68 | CCOC(=O)CSC1=N/C(=C/c2ccc(-n3cncn3)cc2)C(=O)N1C(C)=O | -12% (inactive)
69 | O=C(O)c1cccc(N2C(=O)Nc3ccccc3N2O)c1 | 27.8% (inactive)
70 | CC(NC(=O)COC(=O)c1cc(=O)[nH]c2ccccc12)c1ccccc1 (stereo not given) | -4.94% (inactive)
71 | O=C(NC1CCCC1)c1ccc(Br)s1 | -4.11% (inactive)
72 | COC(=O)c1sccc1NC(=O)c1csc2c1CCCC2 | -8.07% (inactive)
73 | Cc1ccc(-c2nc3ccccc3[nH]2)cc1N | 201% (active)
74 | CCCC1NC(=S)NC(C)=C1C(C)=O (stereo not given) | -10.8% (inactive)
75 | C=CCO/N=C/C1=C(O)C(C(=O)OC)C(C)(C)CC1=O (stereo not given) | 7.9% (inactive)
76 | COc1cccc(-c2nc(S(=O)(=O)c3ccccc3)c(N3CCOCC3)o2)c1 | 10.7% (inactive)
77 | Cc1ccc(CN(Cc2cccnc2)C(=S)Nc2cc(Cl)ccc2C)cc1 | 2.52% (inactive)
78 | CC(=O)Nc1cccc(-c2csc(Nc3cccc(C)n3)n2)c1 | 177% (active)
79 | COc1cc([N+](=O)[O-])ccc1NC(=O)CN1CCCC1 | -0.5% (inactive)
80 | O=C(/C=C\c1cn(-c2ccccc2)nc1-c1cccs1)N1CCOCC1 | -5.12% (inactive)
81 | CN(C)CCN=c1cc(-c2ccccc2)oc2ccc(Cl)cc12 | 158% (active)

Row | Compound | activation
82 | COc1cccc(N(Cc2nnc3n2CCCCC3)C(=O)Nc2ccccc2F)c1 | 3.63% (inactive)
83 | Cc1ccc(-n2c(C)cc(C(=O)CN3C(=O)C(=O)N(C4CCCC4)C3=O)c2C)cc1 | -9.76% (inactive)
84 | O=C(Nc1ccccc1)c1ccc2c(c1)OCO2 | -58.8% (inactive)
85 | CCC(C)NCC(=O)Nc1ccc([N+](=O)[O-])cc1C(=O)Nc1ccccc1F (stereo not given) | -0.05% (inactive)
86 | COc1ccc(-c2noc(-c3ccc(C)cc3)n2)cc1 | 38.2% (inactive)
87 | CC(CC(=O)O)CC(=O)NNC(=O)c1cccc(Br)c1 (stereo not given) | 7.74% (inactive)
88 | O=C(NNC(=O)c1ccc(Cl)cc1Cl)c1cccs1 | 59.2% (inactive)
89 | CC(=O)NCCc1nc2cc(NC(=O)c3ccccc3)ccc2n1C | 55.4% (inactive)
90 | c1ccc(-c2noc(-c3cccs3)n2)nc1 | 209% (active)
91 | COc1ccccc1NC(=O)c1ccc(C)s1 | 141% (active)
92 | CC1CCCC(NC(=O)COC(=O)[C@@H]2CC(O)CN2S(=O)(=O)c2ccc3c(c2)OCCO3)C1C (stereo not given in full) | 11.6% (inactive)
93 | CC(=O)NC(CC(=O)O)c1ccc(F)cc1 (stereo not given) | 5.81% (inactive)
94 | CNc1nc(Nc2ccc(C)c(Cl)c2)nc(N)c1[N+](=O)[O-] | 153% (active)
95 | Cc1nc2ccccc2cc1C(=O)N/N=C/c1ccc([N+](=O)[O-])cc1 | -13.5% (inactive)
96 | COc1ccc(-n2nnnc2SCC(=O)Nc2ccccc2)cc1 | 6.08% (inactive)
97 | CC(C)CC(=O)NC(=S)NCc1ccccc1 | 9.6% (inactive)
98 | CC(=O)c1ccc(-c2nnc(CCC(=O)N(C)Cc3cnc4ccccn34)o2)s1 | -5.43% (inactive)
99 | O=C(O)c1ccc2c(c1)C(=O)N(c1ccc(/C=C/C(=O)c3ccccc3)cc1)C2=O | 19.3% (inactive)
100 | CCCCSc1nnc(-c2ccc(C)cc2)o1 | 115% (inactive)
101 | Cc1ccnc(NC(=O)c2ccoc2C)c1 | 33.5% (inactive)
102 | C(=N\Nc1ccc2ccccc2n1)/c1ccc2c(c1)OCO2 | 227% (active)
103 | Nc1ccc(-c2nnc(-c3ccc(-c4ccccc4)cc3)o2)cc1 | 79.7% (inactive)
104 | COc1cccc(/C=C/C(=O)Nc2ccc3c(c2)OCCO3)c1 | 168% (active)
105 | COc1ccc(-c2cn3cccnc3n2)cc1 | 35.2% (inactive)
